Measurements taken from PubChem BioAssay (NCATS).
Inconclusive results are not listed. The source made the active and inactive calls. The call rests on the fitted dose curve; in most records, active means well fitted cell-killing curve with a large enough effect; inconclusive means small, poorly fitted or top-dose-only effect, or effect the other way; inactive means flat fitted curve, though single readings scatter.

Key:
Test in all cases: Primary qHTS to identify gynecologic anti-cancer compounds using libraries of approved drugs and bioactive compounds (AID 1345084); further: nearly all actives have a fitted effect of over 55% in size
C33A = conditions: Gynecologic cancer cell panel viability, ATPlite luminescence, 48 h; series mostly up to 57.5 µM
Method in brief: (§1)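 Measured: luminescence after ATPlite addition (15 min, RT). Exposure: 48 h, 37 C, 5% CO2.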

CAOV3 = conditions: Gynecologic cancer cell panel viability, ATPlite luminescence, 48 h; series mostly up to 57.5 µM
Method in brief: as §1

CASKI = conditions: Gynecologic cancer cell panel viability, ATPlite luminescence, 48 h; series mostly up to 57.5 µM
Method in brief: as §1

Es-2 = conditions: Gynecologic cancer cell panel viability, ATPlite luminescence, 48 h; series mostly up to 57.5 µM
Method in brief: as §1

HeLa = conditions: Gynecologic cancer cell panel viability, ATPlite luminescence, 48 h; series mostly up to 57.5 µM
Method in brief: as §1

Hek293T = conditions: Gynecologic cancer cell panel viability, ATPlite luminescence, 48 h, control line for the selectivity index; series mostly up to 57.5 µM
Method in brief: as §1

JEG-3 = conditions: Gynecologic cancer cell panel viability, ATPlite luminescence, 48 h; series mostly up to 57.5 µM
Method in brief: as §1
On the % scale 0 is the no-effect control and ±100 the full control effect.

N[C@H]1C[C@H]1c1ccc(-c2cccc(O)c2)cc1
inactive: Potency (C33A) | Potency (CAOV3) | Potency (CASKI) | Potency (Es-2) | Potency (HeLa) | Potency (Hek293T) | Potency (JEG-3)

Clc1ccc(CN[C@H]2CCN(c3ncc(Br)cn3)C2)c(Cl)c1
inactive: Potency (C33A) | Potency (CAOV3) | Potency (CASKI) | Potency (Es-2) | Potency (HeLa) | Potency (Hek293T) | Potency (JEG-3)

COc1cc(C(=O)OC[C@H]2O[C@H](O[C@@]3(CO)O[C@@H](CO)[C@H](O)[C@H]3O)[C@H](O)[C@@H](O)[C@@H]2O)ccc1O
inactive: Potency (C33A) | Potency (CAOV3) | Potency (CASKI) | Potency (Es-2) | Potency (HeLa) | Potency (Hek293T) | Potency (JEG-3)

CC1(C)CC[C@]2(C(=O)O[C@@H]3O[C@H](CO)[C@@H](O)[C@H](O)[C@H]3O)CC[C@]3(C)C(=CCC4[C@@]5(C)C[C@@H](O)[C@H](O)[C@@](C)(CO)C5CC[C@]43C)C2C1 (stereo partly drawn)
inactive: Potency (C33A) | Potency (CAOV3) | Potency (CASKI) | Potency (Es-2) | Potency (HeLa) | Potency (Hek293T) | Potency (JEG-3)

CC1(C)CC2C3=CCC4C5(C)CCC(OC6OC(C(=O)O)C(O)C(O)C6OC6OC(CO)C(O)C(O)C6OC6OC(CO)C(O)C(O)C6O)C(C)(CO)C5CCC4(C)C3(C)CCC2(C)C(OC2OCC(O)C(OC3OC(CO)C(O)C(O)C3O)C2O)C1O (stereo not drawn)
inactive: activity change, negative = cytotoxicity (C33A) 8.44% [at 6.55 µM] | activity change, negative = cytotoxicity (CAOV3) 13.1% [at 6.55 µM] | activity change, negative = cytotoxicity (CASKI) 6.12% [at 6.55 µM] | activity change, negative = cytotoxicity (Es-2) 1.46% [at 6.55 µM] | activity change, negative = cytotoxicity (HeLa) -0.393% [at 6.55 µM] | activity change, negative = cytotoxicity (Hek293T) 8.01% [at 6.55 µM] | activity change, negative = cytotoxicity (JEG-3) 6.32% [at 6.55 µM]

O=C(C1CC1)N1CC[C@@H](Cc2n[nH]c(=O)n2-c2ccc(-c3ccc4occc4c3)cc2)C1
inactive: Potency (C33A) | Potency (CAOV3) | Potency (CASKI) | Potency (Es-2) | Potency (HeLa) | Potency (Hek293T) | Potency (JEG-3)

CCC[C@@H]1C[C@@H](C(=O)N[C@H](C(C)Cl)[C@H]2O[C@H](SC)[C@H](O)[C@@H](O)[C@H]2O)N(C)C1 (stereo partly drawn)
inactive: Potency (C33A) | Potency (CAOV3) | Potency (CASKI) | Potency (Es-2) | Potency (HeLa) | Potency (Hek293T) | Potency (JEG-3)

C/C=C(\C)C(=O)O[C@@H]1CC2[C@@H](CC=C3C[C@@H](O[C@H]4C[C@H](OC)[C@H](O[C@H]5C[C@H](OC)[C@H](O[C@H]6C[C@H](OC)[C@H](O[C@H]7C[C@@H](OC)[C@H](O[C@@H]8O[C@H](CO)[C@@H](O)[C@H](O)[C@H]8O)[C@@H](C)O7)[C@@H](C)O6)[C@@H](C)O5)[C@@H](C)O4)CC[C@@]32C)[C@@]2(O)CC[C@H](C(C)=O)[C@@]12C (stereo partly drawn)
inactive: activity change, negative = cytotoxicity (C33A) 1.71% [at 6.55 µM] | activity change, negative = cytotoxicity (CAOV3) -0.474% [at 6.55 µM] | activity change, negative = cytotoxicity (CASKI) -0.911% [at 6.55 µM] | activity change, negative = cytotoxicity (Es-2) -1.08% [at 6.55 µM] | activity change, negative = cytotoxicity (HeLa) -14.4% [at 6.55 µM] | activity change, negative = cytotoxicity (Hek293T) 11.8% [at 6.55 µM] | activity change, negative = cytotoxicity (JEG-3) -0.396% [at 6.55 µM]

C[C@@H]1C/C=C/C=C\C=C\C=C\[C@H](O[C@@H]2O[C@H](C)[C@@H](O)[C@H](N)[C@@H]2O)C[C@@H]2O[C@](O)(C[C@@H](O)C[C@H]3O[C@@H]3/C=C/C(=O)O1)C[C@H](O)[C@H]2C(=O)O
inactive: Potency (C33A) | Potency (CAOV3) | Potency (CASKI) | Potency (Es-2) | Potency (HeLa) | Potency (Hek293T) | Potency (JEG-3)

Cc1c(CN(C)C(=O)/C=C/c2cnc3c(c2)CCC(=O)N3)oc2ccccc12
inactive: Potency (C33A) | Potency (CAOV3) | Potency (CASKI) | Potency (Es-2) | Potency (HeLa) | Potency (Hek293T) | Potency (JEG-3)

C[C@@H]1O[C@@H](O[C@H]2[C@H](O[C@H]3[C@H](O[C@H]4CC[C@@]5(CO)C(CC[C@]6(C)C5CC=C5C7CC(C)(C)C[C@@H](O)[C@]7(C)CC[C@]56C)C4(C)C)O[C@H](C(=O)O)[C@@H](O)[C@@H]3O)OC[C@@H](O)[C@@H]2O)[C@H](O)[C@H](O)[C@H]1O (stereo partly drawn)
inactive: activity change, negative = cytotoxicity (C33A) -1.54% [at 11.6 µM] | activity change, negative = cytotoxicity (CAOV3) 7.01% [at 11.6 µM] | activity change, negative = cytotoxicity (CASKI) 6.9% [at 11.6 µM] | activity change, negative = cytotoxicity (Es-2) -4.17% [at 11.6 µM] | activity change, negative = cytotoxicity (HeLa) -12.2% [at 11.6 µM] | activity change, negative = cytotoxicity (Hek293T) -3.07% [at 11.6 µM] | activity change, negative = cytotoxicity (JEG-3) -1.11% [at 11.6 µM]

C/C(=C\CCC(C)(O)c1ccc(C)cc1)C(=O)O (stereo not drawn)
inactive: Potency (C33A) | Potency (CAOV3) | Potency (CASKI) | Potency (Es-2) | Potency (HeLa) | Potency (Hek293T) | Potency (JEG-3)

CC1(C(=O)O)CCCC2(C)C1CCC13CC(CCC21)C1(CO)OC31 (stereo not drawn)
inactive: Potency (C33A) | Potency (CAOV3) | Potency (CASKI) | Potency (Es-2) | Potency (HeLa) | Potency (Hek293T) | Potency (JEG-3)

CC1OC(OC2C(CO)OC(OCC3OC(OC(=O)C45CCC(C)(C)CC4C4=CCC6C7(C)CCC(OC8OC(C(=O)O)C(O)C(OC9OC(CO)C(O)C(O)C9O)C8O)C(C)(C)C7CCC6(C)C4(C)CC5)C(O)C(O)C3O)C(O)C2O)C(O)C(O)C1O (stereo not drawn)
inactive: activity change, negative = cytotoxicity (C33A) 4.48% [at 6.55 µM] | activity change, negative = cytotoxicity (CAOV3) -1.08% [at 6.55 µM] | activity change, negative = cytotoxicity (CASKI) 0.241% [at 6.55 µM] | activity change, negative = cytotoxicity (Es-2) 5.55% [at 6.55 µM] | activity change, negative = cytotoxicity (HeLa) -1.58% [at 6.55 µM] | activity change, negative = cytotoxicity (Hek293T) 6.6% [at 6.55 µM] | activity change, negative = cytotoxicity (JEG-3) 9.3% [at 6.55 µM]

O=C(NCC(=O)N1CC[C@H](NC2CCC(O)(c3ccc(-c4ncccn4)cn3)CC2)C1)c1cccc(C(F)(F)F)c1 (stereo partly drawn)
inactive: Potency (C33A) | Potency (CAOV3) | Potency (CASKI) | Potency (Es-2) | Potency (HeLa) | Potency (Hek293T) | Potency (JEG-3)

CO[C@@H]1CC[C@H](OC[C@]2(COC(=O)c3ccc(C)[nH]3)[C@H](OC(C)=O)CC[C@@]3(C)[C@@H]4CC=C(C)[C@@H](C5=C(O)C(=O)OC5O)[C@]4(C)CC[C@@H]32)O[C@H]1C (stereo partly drawn)
inactive: Potency (C33A) | Potency (CAOV3) | Potency (CASKI) | Potency (Es-2) | Potency (HeLa) | Potency (Hek293T) | Potency (JEG-3)

COc1cc2c(cc1O)C1(OC)Cc3ccc4c(c3C1N(C)CC2)OCO4 (stereo not drawn)
inactive: Potency (C33A) | Potency (CAOV3) | Potency (CASKI) | Potency (Es-2) | Potency (HeLa) | Potency (Hek293T) | Potency (JEG-3)

Cn1c(=O)c2nc(/C=C/c3cccc(Cl)c3)n(C)c2n(C)c1=O
inactive: Potency (C33A) | Potency (CAOV3) | Potency (CASKI) | Potency (Es-2) | Potency (HeLa) | Potency (Hek293T) | Potency (JEG-3)

C[C@@H](OC(=O)/C=C/c1ccc(O)cc1)C1=C[C@]2(C=C[C@@H]3C(C(=O)O)=CO[C@@H](O[C@@H]4O[C@H](CO[C@@H]5O[C@H](CO)[C@@H](O)[C@H](O)[C@H]5O)[C@@H](O)[C@H](O)[C@H]4O)[C@@H]32)OC1=O
inactive: Potency (C33A) | Potency (CAOV3) | Potency (CASKI) | Potency (Es-2) | Potency (HeLa) | Potency (Hek293T) | Potency (JEG-3)
